Laboratory results as given in PubChem BioAssay AID2025 (NMMLSC, 2009).
About 980 (0.3%) of roughly 330,000 compounds were called active. The sample holds actives, similar compounds and a random draw of the others, so the mix is not that of the screen.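 Rule for the calls: active = percent response vs DMSO below 50%; inconclusive = fewer than 70 events counted for the yeast strain; inactive = the rest.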

Assay: RPL19A-GFP expression modulators in yeast, primary screen, cell-based, S. cerevisiae, multiplex flow cytometry, MLPCN (AID 2025);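 note: median channel GFP fluorescence of the barcoded RPL19A-GFP strain; ratio of sample median GFP to plate DMSO average so 100% = DMSO; lower means less RPL19A-GFP as with rapamycin TOR inhibition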
Conditions: S. cerevisiae RPL19A-GFP strain, 3 h, at 10 µM, hits give low values
For `OC1/C(=C/c2ccc(C(F)(F)F)cc2)N2CCC1CC2` (stereo not given), the percent response vs DMSO was 97.2% (inactive).
In the case of `C/C(CCc1c[nH]c2ccccc12)=N\O`, the percent response vs DMSO is reported as 100% (inactive).
In the case of `NCCc1c[nH]c2ccc(O)cc12`, the percent response vs DMSO is reported as 32.1% [may fluoresce violet] (active).
For `Cc1cccc2c(CCN)c[nH]c12`, the percent response vs DMSO was 101% (inactive).
In the case of `OCC#CC[N+]1(CC#Cc2ccccc2)CCCC1`, the percent response vs DMSO is reported as 99.6% (inactive).
